PMC9911399, “Two distinct binding modes provide the RNA-binding protein RbFox with extraordinary sequence specificity”
Numbering of substitutions follows the chain as printed; changes in the protein carry UniProt numbers. The full ranking holds about 16,000 sequences; the median of “ka relative to ugcaugu” is about 0.096, and the highest 2% start at about 0.35. This is one part of a sample in which the highest values are shown more often than they occur.

T1: RBFOX1 RRM RbFoxmut (Fox-RRM*) (Homo sapiens, UniProt Q9NWB1 109-208, R118D;E147R;N151S;E152T)
T1 sequence: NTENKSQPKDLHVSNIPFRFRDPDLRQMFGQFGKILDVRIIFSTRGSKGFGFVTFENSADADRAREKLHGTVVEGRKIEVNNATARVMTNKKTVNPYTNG

B1: UGGCCCU (DNA:RNA)
RNA: GGGAGACCGGAAUUCAGAUUGUCCUGGCCCUUUAAAUCCCGUCGUAGCCACCA
DNA 1: CAATCTGAATTCCGGTCTCCC
DNA 2: TGGTGGCTACGACGGGATT
B2: CGUCUUG (DNA:RNA)
RNA: B1 RNA with U25C, G27U, C29U, C30U, U31G
DNA 1: CAATCTGAATTCCGGTCTCCC
DNA 2: TGGTGGCTACGACGGGATT
B3: GGAUUGG (DNA:RNA)
RNA: B1 RNA with U25G, G27A, C28U, C29U, C30G, U31G
DNA 1: CAATCTGAATTCCGGTCTCCC
DNA 2: TGGTGGCTACGACGGGATT
B4: CACCGUC (DNA:RNA)
RNA: B1 RNA with U25C, G26A, G27C, C29G, C30U, U31C
DNA 1: CAATCTGAATTCCGGTCTCCC
DNA 2: TGGTGGCTACGACGGGATT
B5: ACCAGUC (DNA:RNA)
RNA: GGGAGACCGGAAUUCAGAUUGUCCACCAGUCUUAAAUCCCGUCGUAGCCACCA
DNA 1: CAATCTGAATTCCGGTCTCCC
DNA 2: TGGTGGCTACGACGGGATT
B6: CGUCGUC (DNA:RNA)
RNA: B5 RNA with A25C, C26G, C27U, A28C
DNA 1: CAATCTGAATTCCGGTCTCCC
DNA 2: TGGTGGCTACGACGGGATT
B7: AGUCUUG (DNA:RNA)
RNA: B5 RNA with C26G, C27U, A28C, G29U, C31G
DNA 1: CAATCTGAATTCCGGTCTCCC
DNA 2: TGGTGGCTACGACGGGATT
B8: GUUGGUC (DNA:RNA)
RNA: B5 RNA with A25G, C26U, C27U, A28G
DNA 1: CAATCTGAATTCCGGTCTCCC
DNA 2: TGGTGGCTACGACGGGATT
B9: AGUCGUC (DNA:RNA)
RNA: B5 RNA with C26G, C27U, A28C
DNA 1: CAATCTGAATTCCGGTCTCCC
DNA 2: TGGTGGCTACGACGGGATT
B10: GUCUUGG (DNA:RNA)
RNA: B5 RNA with A25G, C26U, A28U, G29U, U30G, C31G
DNA 1: CAATCTGAATTCCGGTCTCCC
DNA 2: TGGTGGCTACGACGGGATT
B11: GGUCGUC (DNA:RNA)
RNA: B5 RNA with A25G, C26G, C27U, A28C
DNA 1: CAATCTGAATTCCGGTCTCCC
DNA 2: TGGTGGCTACGACGGGATT
B12: GUCGGUC (DNA:RNA)
RNA: B5 RNA with A25G, C26U, A28G
DNA 1: CAATCTGAATTCCGGTCTCCC
DNA 2: TGGTGGCTACGACGGGATT
B13: GGUCUUG (DNA:RNA)
RNA: B1 RNA with U25G, G27U, C29U, C30U, U31G
DNA 1: CAATCTGAATTCCGGTCTCCC
DNA 2: TGGTGGCTACGACGGGATT
B14: AGAGUGG (DNA:RNA)
RNA: B5 RNA with C26G, C27A, A28G, G29U, U30G, C31G
DNA 1: CAATCTGAATTCCGGTCTCCC
DNA 2: TGGTGGCTACGACGGGATT
B15: UCUGGAG (DNA:RNA)
RNA: B5 RNA with A25U, C27U, A28G, U30A, C31G
DNA 1: CAATCTGAATTCCGGTCTCCC
DNA 2: TGGTGGCTACGACGGGATT
B16: AUGUAGG (DNA:RNA)
RNA: B5 RNA with C26U, C27G, A28U, G29A, U30G, C31G
DNA 1: CAATCTGAATTCCGGTCTCCC
DNA 2: TGGTGGCTACGACGGGATT
B17: AUCUCCA (DNA:RNA)
RNA: B5 RNA with C26U, A28U, G29C, U30C, C31A
DNA 1: CAATCTGAATTCCGGTCTCCC
DNA 2: TGGTGGCTACGACGGGATT
B18: GAUAAGU (DNA:RNA)
RNA: B5 RNA with A25G, C26A, C27U, G29A, U30G, C31U
DNA 1: CAATCTGAATTCCGGTCTCCC
DNA 2: TGGTGGCTACGACGGGATT
B19: GAAUACU (DNA:RNA)
RNA: B1 RNA with U25G, G26A, G27A, C28U, C29A
DNA 1: CAATCTGAATTCCGGTCTCCC
DNA 2: TGGTGGCTACGACGGGATT
B20: CCUCACA (DNA:RNA)
RNA: B1 RNA with U25C, G26C, G27U, C29A, U31A
DNA 1: CAATCTGAATTCCGGTCTCCC
DNA 2: TGGTGGCTACGACGGGATT
B21: GCUUGUC (DNA:RNA)
RNA: B5 RNA with A25G, C27U, A28U
DNA 1: CAATCTGAATTCCGGTCTCCC
DNA 2: TGGTGGCTACGACGGGATT
B22: GUCGUCU (DNA:RNA)
RNA: B1 RNA with U25G, G26U, G27C, C28G, C29U
DNA 1: CAATCTGAATTCCGGTCTCCC
DNA 2: TGGTGGCTACGACGGGATT
B23: GGCUUGC (DNA:RNA)
RNA: B5 RNA with A25G, C26G, A28U, G29U, U30G
DNA 1: CAATCTGAATTCCGGTCTCCC
DNA 2: TGGTGGCTACGACGGGATT
B24: GUCUUGU (DNA:RNA)
RNA: B5 RNA with A25G, C26U, A28U, G29U, U30G, C31U
DNA 1: CAATCTGAATTCCGGTCTCCC
DNA 2: TGGTGGCTACGACGGGATT
B25: GUCUUGC (DNA:RNA)
RNA: B5 RNA with A25G, C26U, A28U, G29U, U30G
DNA 1: CAATCTGAATTCCGGTCTCCC
DNA 2: TGGTGGCTACGACGGGATT
B26: GUCUUGA (DNA:RNA)
RNA: B5 RNA with A25G, C26U, A28U, G29U, U30G, C31A
DNA 1: CAATCTGAATTCCGGTCTCCC
DNA 2: TGGTGGCTACGACGGGATT
B27: GUCUUAA (DNA:RNA)
RNA: B5 RNA with A25G, C26U, A28U, G29U, U30A, C31A
DNA 1: CAATCTGAATTCCGGTCTCCC
DNA 2: TGGTGGCTACGACGGGATT
B28: GGAUUGA (DNA:RNA)
RNA: B1 RNA with U25G, G27A, C28U, C29U, C30G, U31A
DNA 1: CAATCTGAATTCCGGTCTCCC
DNA 2: TGGTGGCTACGACGGGATT
B29: GUUUGUC (DNA:RNA)
RNA: B5 RNA with A25G, C26U, C27U, A28U
DNA 1: CAATCTGAATTCCGGTCTCCC
DNA 2: TGGTGGCTACGACGGGATT
B30: UCGUGCG (DNA:RNA)
RNA: B1 RNA with G26C, C28U, C29G, U31G
DNA 1: CAATCTGAATTCCGGTCTCCC
DNA 2: TGGTGGCTACGACGGGATT
B31: UCGCCAG (DNA:RNA)
RNA: B1 RNA with G26C, C30A, U31G
DNA 1: CAATCTGAATTCCGGTCTCCC
DNA 2: TGGTGGCTACGACGGGATT

target: T1, RBFOX1 RRM RbFoxmut (Fox-RRM*); experiment: EMSA; HiTS-Eq, 1 nM pool, 10 min; buffer printed only for the single-RNA assays: 10 mM Tris pH 7.5, 150 mM NaCl, 3.4 mM EDTA, 0.001% NP-40, 30 C; conditions: tags: His6 N-terminal (pET28a); label: 5' 32P
Procedure, shortened: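 Purified RbFox RRM (wild type or mutant) was equilibrated for 10 min in 50 µL with 1 nM of a 5′-radiolabelled pool of RNA with 7 randomized nucleotides, its flanks annealed to DNA oligonucleotides, across increasing protein concentrations. Free RNA was separated by 8% native PAGE, excised, reverse-transcribed, PCR-barcoded and sequenced on an Illumina HiSeq 2500. Relative association constants came from read-count changes of each variant against the control reaction, normalised to the cognate motif.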

Row | Binder | binding signal
1 | B1 | 0.0838 KA relative to UGCAUGU
2 | B2 | 0.615 KA relative to UGCAUGU
3 | B3 | 0.219 KA relative to UGCAUGU
4 | B4 | 0.0639 KA relative to UGCAUGU
5 | B5 | 0.063 KA relative to UGCAUGU
6 | B6 | 0.186 KA relative to UGCAUGU
7 | B7 | 0.459 KA relative to UGCAUGU
8 | B8 | 0.164 KA relative to UGCAUGU
9 | B9 | 0.117 KA relative to UGCAUGU
10 | B10 | 0.403 KA relative to UGCAUGU
11 | B11 | 0.159 KA relative to UGCAUGU
12 | B12 | 0.171 KA relative to UGCAUGU
13 | B13 | 0.368 KA relative to UGCAUGU
14 | B14 | 0.107 KA relative to UGCAUGU
15 | B15 | 0.0838 KA relative to UGCAUGU
16 | B16 | 0.128 KA relative to UGCAUGU

Row | Binder | binding signal
17 | B17 | 0.0926 KA relative to UGCAUGU
18 | B18 | 0.0905 KA relative to UGCAUGU
19 | B19 | 0.0832 KA relative to UGCAUGU
20 | B20 | 0.108 KA relative to UGCAUGU
21 | B21 | 0.248 KA relative to UGCAUGU
22 | B22 | 0.0809 KA relative to UGCAUGU
23 | B23 | 0.199 KA relative to UGCAUGU
24 | B24 | 0.639 KA relative to UGCAUGU
25 | B25 | 0.502 KA relative to UGCAUGU
26 | B26 | 0.407 KA relative to UGCAUGU
27 | B27 | 0.0967 KA relative to UGCAUGU
28 | B28 | 0.278 KA relative to UGCAUGU
29 | B29 | 0.305 KA relative to UGCAUGU
30 | B30 | 0.147 KA relative to UGCAUGU
31 | B31 | 0.0961 KA relative to UGCAUGU
